ELG1 genotox: qHTS screen for small molecules that induce genotoxicity in human embryonic kidney (HEK293T) cells expressing luciferase-tagged ELG1 | HEK293T ELG1-luciferase reporter, luminescence, 16 h | Potency, µM (top dose mostly 46 µM), for the others: top-dose activity change, positive = activation, actives largely listed as activators | 1.3% of 330,000 active | AID 504466, 2011; note: % of control where 0% means no effect; nearly all actives have a fitted effect of over 60% in size
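Genotoxicity was scored as increased ELG1-luciferase reporter signal, measured by ONE-Glo luminescence (30 min, room temperature). Compound or vehicle exposure of the HEK293T reporter cells lasted 16 hr at 37°C.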
Rab9 promoter act: qHTS Assay for Rab9 Promoter Activators. Huh7 Rab9 promoter-luciferase reporter, luminescence, 24 h. Potency, µM (titrated, usually from 9.22 µM), for inactives: at the highest dose activation, negative = inhibition, actives largely listed as activators. 2.8% of 320,000 active; note: % of control where 0% means no effect; nearly all actives have a fitted effect of over 60% in size
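Steps: seed 1500 Huh7 Rab9-luc cells per well, rest 2 h at 37 °C; add compound in DMSO; incubate 24 h; add luciferase reagent, 10 min ambient; read luminescence.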
FLuc modulator: qHTS profiling assay for firefly luciferase inhibitor/activator using purifed enzyme and Km concentrations of substrates (counterscreen for miR-21 project); Luciferin 4-monooxygenase (Photinus pyralis), P08659; purified FLuc, Km substrates, luminescence inhibition; Potency, µM (top dose mostly 57.5 µM), without a hit: at the top dose activity change, negative = inhibition, most hits filed as inhibitors; 6.9% of 360,000 active;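 note: plate controls were vehicle for no effect and reference inhibitor for full effect; nearly all actives have a fitted effect of over 55% in size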
Target sequence (P08659 whole entry, looked up): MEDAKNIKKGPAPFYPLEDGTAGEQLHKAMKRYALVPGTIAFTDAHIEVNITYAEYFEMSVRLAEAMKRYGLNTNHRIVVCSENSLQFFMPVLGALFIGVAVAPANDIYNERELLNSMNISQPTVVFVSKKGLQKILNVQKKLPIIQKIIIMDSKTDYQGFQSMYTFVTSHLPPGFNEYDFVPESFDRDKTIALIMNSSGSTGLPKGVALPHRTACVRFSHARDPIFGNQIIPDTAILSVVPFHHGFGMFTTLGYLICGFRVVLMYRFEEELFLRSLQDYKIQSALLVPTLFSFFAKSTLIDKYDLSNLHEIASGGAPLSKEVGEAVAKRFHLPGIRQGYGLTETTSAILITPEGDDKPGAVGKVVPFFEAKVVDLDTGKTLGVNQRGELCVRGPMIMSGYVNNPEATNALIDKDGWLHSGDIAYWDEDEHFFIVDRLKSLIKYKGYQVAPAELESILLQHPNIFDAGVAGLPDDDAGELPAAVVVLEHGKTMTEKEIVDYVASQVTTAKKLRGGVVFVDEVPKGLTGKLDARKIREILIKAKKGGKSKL
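Biochemical qHTS of compounds, final roughly 60 µM downward over six points, against 10 nM purified firefly luciferase using Km concentrations of substrates (10 uM D-luciferin, 10 uM ATP) in Tris acetate pH 7.5 buffer; luminescence output.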
NPC1 prom act: qHTS Assay for NPC1 Promoter Activators; Huh7 NPC1 promoter luciferase reporter, 24 h; 2.4% of 320,000 active; Potency, µM (top dose mostly 9.22 µM), inactives show at the highest dose activation, usual class: activators; note: % of control where 0% means no effect; nearly all actives have a fitted effect of over 60% in size
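Luminescence read-out of NPC1 promoter-driven luciferase in stably transfected Huh7 cells; compounds delivered in DMSO and left 24 h at 37C, 5% CO2, qHTS titration format.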
SMN2 splice up: qHTS Assay for Enhancers of SMN2 Splice Variant Expression | HEK293 SMN2-luciferase splicing reporter, luminescence, 30-36 h | AID 1458, 2008 | 2.8% of 210,000 active | Potency, µM (doses to about 46.1 µM), for inactives: at the highest dose activity change, positive = activation, most hits filed as activators; note: % of control where 0% means no effect; nearly all actives have a fitted effect of over 55% in size
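qHTS luciferase splicing reporter: luminescence rises when SMN2 exon 7 is included in transfected HEK293 cells. Compound exposure lasted 30-36 h at 37C, with 4.5 mM final sodium butyrate as control, followed by a ONE-Glo read.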
Luc counter: Counterscreen for Luciferase (Kinase-Glo TM) Inhibition | Luciferin 4-monooxygenase (Photuris pensylvanica), Q27757 | Kinase-Glo luciferase, ATP luminescence, 8 min | Potency, µM (titrated, usually from 38.3 µM), without a hit: at the highest dose activity change, negative = inhibition, most hits filed as inhibitors | 0.28% of 200,000 active | AID 1379, 2008; note: % is set by controls: 0 for no effect and ±100 for the full control effect; nearly all actives have a fitted effect of over 60% in size
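Light output from Kinase-Glo luciferase with luciferin and 10 uM ATP in 50 mM imidazole pH 7.2, KCl, MgCl2, Tween 20, BSA; compound pin-delivered, 8-min ambient incubation, then luminescence read.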
The depositor's hits bear a star; ? = inconclusive; nt = no result shown; [ ] = dose if it differs, or a comment. Shown are actives, neighbours in structure and some others; about 7.3% of the full set was active somewhere. Calls come from the whole dose curve; as a rule, active = well fitted curve in the direction sought with a large enough effect; inconclusive = small, poorly fitted or top-dose-only effect, or another doubt; inactive = no such curve, though single readings can be large; an effect the other way counts as inactive or inconclusive. Potency is the fitted concentration of half-maximal effect.

SMILES | ELG1 genotox | Rab9 promoter act | FLuc modulator | NPC1 prom act | SMN2 splice up | Luc counter
Cc1ccc(/C=C/c2onc(C)c2S(=O)(=O)N2CCC(C(=O)N(CCC(C)C)Cc3ccco3)CC2)cc1 | nt | nt | 0% | nt | nt | nt
O=C(Nc1ccccn1)c1ccc2c(c1)OCCO2 | 8% | 0.63µM* | 6.7µM* | 1.1µM* | 2.5µM* | ?
O=C(CNC(=S)NC(=O)c1ccccc1)c1ccccc1 | 16% | 6% | 17µM* | 15% | ? | -2%
CC(/C=N/NC(=O)c1cccc(F)c1)=C\c1ccccc1 | ? | 0.4µM* | 2.4µM* | 0.5µM* | nt | nt
Cc1ccc(S(=O)(=O)Oc2ccc(N=Nc3ccc(-c4ccc(N=Nc5c(O)ccc6cc(S(=O)(=O)O)cc(S(=O)(=O)O)c56)c(C)c4)cc3C)cc2)cc1 | nt | nt | nt | nt | -9% | nt
COc1cc(SC)ccc1C(=O)Nc1c(Cl)cncc1Cl | -5% | -28% | -2% | 0% | 5% | -4%
COc1ccc(Nc2cc(C(=O)NCc3ccccc3OC)c3ccccc3n2)cc1 | nt | nt | 11µM* | nt | nt | nt
O=C(COc1ccc2ccccc2c1Br)Nc1cccnc1 | 18% | 3% | 4.8µM* | ? | nt | nt
O=C(C1CCN(S(=O)(=O)c2ccccc2F)CC1)N1CCc2ccccc21 | -5% | -3% | -2% | -2% | nt | nt
CC(=O)N1c2ccc(S(=O)(=O)N(C)CC(=O)N(Cc3ccccc3)C(C)C)cc2CC1C (configuration not stated) | nt | nt | -7% | nt | nt | nt
CC(=O)N(C)c1ccc(N=Nc2c(C)[nH]n(C(N)=S)c2=O)cc1 | ? | 0.45µM* | 2.7µM* | 0.63µM* | 3.2µM* | 0%
N#CCCCS(=O)(=O)c1nnnn1-c1ccc(F)cc1Br | nt | nt | nt | nt | 1% | 2%
Cn1c(/C=C/c2cccc(Br)c2)nc2ccccc2c1=O | 1% | -5%[1.84 µM] | 15µM* | 28% | nt | nt
CN1C(=O)c2[nH]nc(-c3ccc(F)cc3)c2C1c1cccc(O)c1 (configuration not stated) | nt | nt | -19% | nt | -10% | nt
Cc1cccc(NC(=O)CSc2nnc3[nH]c(=O)cc(-c4ccccc4)n23)c1C | nt | nt | 3µM* | nt | nt | nt
CC(C)Oc1ccc(CNC(=O)C(C)n2ccc3cc(S(=O)(=O)N4CCCCCC4)ccc32)cc1 (configuration not stated) | nt | nt | -11% | nt | nt | nt
Cc1cc(N2CCC(C)CC2)nc2cccc(O)c12 | 8% | 4% | 24µM* | 4% | -24% | -5%
CC(C)(C)n1ncc2c(=O)n(CC(=O)NCc3ccccc3Cl)cnc21 | ? | 0.4µM* | 3µM* | 0.4µM* | 11µM* | -6%
c1ccc2c(c1)CC/C2=N/Nc1nc2ccccc2[nH]1 | ? | 2.5µM* | 6.7µM* | ? | 11µM* | -3%
C=C1C2(C(=O)Nc3ccc(SC(F)F)cc3)CCC(C2)C1(C)C (configuration not stated) | -1% | -6% | -3% | 1% | -33% | 0%
COc1ccc(C)cc1NC(=O)C(CCSC)NS(=O)(=O)c1ccc2c(c1)oc(=O)n2C (configuration not stated) | nt | nt | -3% | nt | nt | nt
CCN(CC)S(=O)(=O)c1ccc2c(c1)N(CC(=O)Nc1ccc(OC)cc1)C(=O)CS2 | nt | nt | -2% | nt | -3% | nt
CCOc1cccc(/C=N/NC(=O)c2ccc3c(c2)OCCO3)c1O | ? | -41% | 2.4µM* | -30% | nt | nt
O=c1c2c3c(sc2nc2n1CCCCC2)CCCCC3 | ? | 3.5µM* | 13µM* | 3.5µM* | 11µM* | -3%
O=C(COc1ccccc1Cl)N1CCc2ccccc2C1 | 7% | 28% | ? | 15% | nt | nt
SMILES | ELG1 genotox | Rab9 promoter act | FLuc modulator | NPC1 prom act | SMN2 splice up | Luc counter
CC(C)(C)c1ccc(OCCn2cc(C(=O)c3ccco3)c3ccccc32)cc1 | nt | nt | -4% | nt | -3% | nt
COc1cc(/C=N/NC(=O)c2ccncc2)ccc1OCc1cnc(Cl)s1 | 17% | -2% | 3% | 0% | 13µM* | 3%
Cc1nc2ccccc2c2oc(C(=O)Nc3ccc(C(C)C)cc3)cc12 | -4% | -3% | -11% | -9% | -42% | 1%
Cc1nn2c(COc3ccc(NC(=O)c4ccccc4Cl)cc3)nnc2c2ccccc12 | -5% | 2% | 6µM* | -3% | 19% | -3%
Cc1ccc(-c2cc(C(F)(F)F)n3nc(-c4ccc(Cl)cc4)cc3n2)cc1 | nt | nt | 2% | nt | -5% | nt
COc1ccc(C(=O)Oc2cccnc2)cc1 | -2% | 7% | -17% | -4% | 1% | -6%
O=S(=O)(Nc1ccc(-c2ccc(N3CCCCC3)nn2)cc1)c1ccc(OC(F)(F)F)cc1 | nt | nt | 21µM* | nt | nt | nt
COc1ccc(-c2nnc(-c3cccnc3)o2)cc1 | ? | ? | ? | ? | ? | 1%
CCC(=O)N1CCc2cc(Br)cc(S(=O)(=O)CCC(=O)NCc3ccccc3)c21 | nt | nt | 5% | nt | 16% | nt
Fc1ccc(-c2cn3cc(Cc4ccc(Cl)cc4)sc3n2)cc1 | nt | nt | 3µM* | nt | 3.2µM* | nt
O=C(NCc1ccccc1F)c1ccc(CN2CC(=O)N3CCCCC3C2=O)cc1 (configuration not stated) | nt | nt | -2% | nt | nt | nt
CC1=NN(c2ccc(C)cc2)C(=O)/C1=C\c1ccc(Br)s1 | 14% | 8% | -13% | 2% | 7%[1.84 µM] | -3%
CC(=O)c1ccc(NC(=O)C2=CC(c3ccc(C)cc3)=NS(=O)(=O)N2C)cc1 | nt | nt | -1% | nt | nt | nt
Cc1cccc(-n2nnc(C(=O)NCc3ccc4c(c3)OCO4)c2N)c1 | -3% | 7% | 2% | 7% | 6% | -2%
O=c1[nH]c2ccccc2nc1C(F)(F)F | 0% | 3% | 1% | -2% | nt | nt
O[C@@H](COc1cccc2ccccc12)CN1CCOCC1 | nt | nt | nt | nt | -16%[9.22 µM] | -4%[7.66 µM]
CC(C)c1ccc(NC(=O)c2ccc(CN3CC(=O)N4CCCCC4C3=O)cc2)cc1 (configuration not stated) | nt | nt | 11µM* | nt | nt | nt
NNc1nc2c(-c3ccc(Cl)cc3)nnn2c2ccccc12 | 13% | 2.5µM* | ? | 4µM* | 13µM* | -10%
Cc1ccnc(NC(=O)COc2ccccc2[N+](=O)[O-])c1 | ? | ? | 1.7µM* | 2.2µM* | 5µM* | -29%
CCn1cc(C(=O)N2CCN(c3cccc(Cl)c3)CC2)c(=O)c2cc(S(=O)(=O)N3CCOCC3)ccc21 | nt | nt | -9% | nt | 3% | nt
O=C(NCc1ccc(F)cc1)c1c2c(nc3ccccc13)CCC2 | 14% | ? | 13µM* | ? | 5% | 2%
CCC(C)n1c(SCc2ccc(F)cc2Cl)nc2ccsc2c1=O (configuration not stated) | nt | nt | 4% | nt | nt | nt
Cc1ccc2c(c1)C(c1ccc(F)cc1)N(C(=O)C(C)C)CC(=O)N2 (configuration not stated) | nt | nt | 3% | nt | 5% | nt
Cc1cc(-c2nnc(SCC(=O)Nc3ccc(C)c(C)c3)n2N)n[nH]1 | 1% | 6% | 11µM* | 18% | nt | nt
O=C(Nc1ccc(-c2nc3ccccc3[nH]2)cc1)c1ccc2c(c1)OCO2 | 11% | ? | nt | 4% | 9% | 2%
COc1ccc(OCC(=O)N/N=C/c2cccn2-c2cccc(C(=O)O)c2)cc1 | -2% | -2% | 13µM* | 0% | nt | nt
